Activity calls are given as the source filed them. The calls were made as follows: active = hit-call score of the fitted dose curve at least 0.9, where 1 is the maximum; inactive = score below 0.9.
assay: UKN2_HCS_IMR90_cell_viability: Viability Assessment in the University of Konstanz (UKN) Leist Lab Neural Crest Cell Migration Assay in human induced IMR90 Pluripotent Stem Cells (UKN2) (AID 2284233);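 also: cells exposed to compound for 24 h after a 24 h migration phase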
Procedure: UKN2_HCS_IMR90 is a cell-based, multiplexed-readout assay screening for neural crest cell migration and cell viability that uses IMR90 (neural crest cells differentiated from iPSC), a human embryo cell line, with measurements taken at […] after chemical dosing in a microplate: 96-well plate. UKN2, also known as cMINC, is an assay that uses IMR90 cells (neural crest cells differentiated from iPSC) as a model of neural crest cell migration. 24 hr after cell seeding, cell migration was initiated and proceeded for 24 hr. Then, chemical was applied, and after 24 hr of exposure migration and viability were assessed using high-content imaging of cells stained with calcein-AM and Hoechst H-33342.UKN2_HCS_IMR90_cell_viability is an assay component measured from the UKN2_HCS_IMR90 assay. It is designed to make measurements of enzyme activity, a form of viability reporter, as detected with Fluorescence intensity signals by HCS Fluorescent Imaging.The assay endpoint UKN2_HCS_IMR90_cell_viability was analyzed with bidirectional fitting relative to DMSO as the negative control and baseline of activity. Using a type of viability reporter, gain or loss-of-signal activity can be used to understand viability effects. To generalize the intended target to other relatable targets, this assay endpoint is annotated to the cell cycle intended target family, where the subfamily is viability.
The wells are coated with PLO/laminin/fibronectin. Then, silicone stoppers are placed into the wells of a 96-well plate. Cells are seeded around the stoppers and allowed to attach for 24 hours. Day 0: The silicone stoppers are removed and the medium is replaced with pre-warmed, fresh N2-S medium containing the cytokines EGF and FGF. Cells are allowed to migrate into the cell free area. Day 1: 25 ul of the 5x concentrated toxicants are added to the wells. The cells plus toxicants are incubated for 24 h. Day 2: Cells are stained with calcein-AM and Hoechst (H-33342) for 30 min before imaging with a high content imaging microscope. Quantification of migration and viability is done by high content imaging analysis.

| Compound | outcome | AC50 |
| --- | --- | --- |
| COP(=O)(OC)OC=C(Cl)Cl | inactive | – |
| ClC1C(Cl)C(Cl)C(Cl)C(Cl)C1Cl (stereo not given) | inactive | – |
| O=S1OCC2C(CO1)C1(Cl)C(Cl)=C(Cl)C2(Cl)C1(Cl)Cl (stereo not given) | – | 14.8 µM (active) |
| CC1(c2ccc(Oc3ccccc3)cc2)OC(=O)N(Nc2ccccc2)C1=O (stereo not given) | inactive | – |
| O=[N+]([O-])/N=C1\NCCN1Cc1ccc(Cl)nc1 | inactive | – |
| O=C(O)COc1ccc(Cl)cc1Cl | inactive | – |
| CC(C)N(C(=O)COc1nnc(C(F)(F)F)s1)c1ccc(F)cc1 | inactive | – |
| CC[C@H](C)[C@H]1O[C@]2(C=C[C@@H]1C)C[C@@H]1C[C@@H](C/C=C(\C)[C@@H](O[C@H]3C[C@H](OC)[C@@H](O[C@H]4C[C@H](OC)[C@@H](O)[C@H](C)O4)[C@H](C)O3)[C@@H](C)/C=C/C=C3\CO[C@@H]4[C@H](O)C(C)=C[C@@H](C(=O)O1)[C@]34O)O2 (tested in a mixture with another compound) | – | 7.09 µM (active) |
| CC1(C)C(C=C(Cl)Cl)C1C(=O)OC(C#N)c1ccc(F)c(Oc2ccccc2)c1 (stereo not given) | inactive | – |
| O=C(O)C(F)(F)C(F)(F)C(F)(F)C(F)(F)C(F)(F)C(F)(F)C(F)(F)F | inactive | – |
